dFosB act = mouse delta FosB homodimer activation; purified delta FosB, TAMRA-CDK5 oligo fluorescence polarization; percent of positive-control signal above neutral wells; activation, % at 25 µM; 0.99% of 340,000 active; AID 493131;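 active = mean activation above about 17%, with every replicate also reaching it, limit read from the data, passing the limit was not always enough; inconclusive = only one of the two conditions met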
Target sequence (P13346 whole entry, looked up): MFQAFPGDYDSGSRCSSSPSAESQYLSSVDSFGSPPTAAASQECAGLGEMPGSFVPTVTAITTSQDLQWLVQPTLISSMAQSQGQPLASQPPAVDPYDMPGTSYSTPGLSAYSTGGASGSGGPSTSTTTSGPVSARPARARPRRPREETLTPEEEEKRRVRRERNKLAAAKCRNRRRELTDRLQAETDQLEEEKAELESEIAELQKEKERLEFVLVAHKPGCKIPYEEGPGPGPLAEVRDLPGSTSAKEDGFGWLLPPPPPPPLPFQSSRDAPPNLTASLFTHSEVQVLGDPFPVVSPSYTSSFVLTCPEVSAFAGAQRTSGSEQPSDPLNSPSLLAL
Dyrk1A ADPGlo = Dyrk1A (rat) kinase inhibition; Q63470; ADP-Glo luminescence, NFATc1 peptide; inhibition, % at 12.5 µM; 0.43% of 310,000 active; AID 504441; in the data active = inhibition above about 50%;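 note: plate controls were vehicle with enzyme for no effect and no enzyme for full effect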
CDK5 inh = blocks human CDK5/p35 kinase activity; AID 488839; inhibition, % at 10 µM; Q00535+Q15078; 0.01% of 330,000 active; Recombinant CDK5/p35, ADP-Glo luminescence, 60 min;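 active = highest replicate inhibition of at least 50% and at least 75% of replicates reaching 50%; inconclusive = only one of the two criteria met; inactive = both criteria failed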;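 note: plate controls were DMSO neutral control for no effect and GW8510 at 10 µM for full effect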
esBAF inh = inhibitors of esBAF chromatin remodeling in mouse ES cells. Bmi1-luciferase knock-in reporter, 24 h; 100% = twice the neutral-well signal. reporter increase, % at 12.5 µM. 2% of 350,000 active. AID 602393; in the data active = activation above about 40%; inconclusive = no clear call, values can overlap the other calls;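 note: 0% = median of the plate's neutral control wells and 100% = double that signal; a rise in the Bmi1 reporter signal indicates esBAF inhibition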
Rtt109 Vps75 = blocks Candida albicans Rtt109/Vps75 acetyltransferase activity; Q5AAJ8; purified Rtt109/Vps75, ThioGlo CoA-SH fluorescence, 4 h; inhibition, % at 34.9 µM; 0.16% of 330,000 active; AID 540336;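 active = inhibition of at least 50% in every replicate; inconclusive = best replicate reaches 50% inhibition but some replicates fall short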
SMARCA2 act = increases SMARCA2 function in MMTV reporter cells; MG213 cells, MMTV-luciferase reporter, dexamethasone, overnight; activation, % at 9.1 µM; 1% of 370,000 active; AID 652017; in the data active = activation above about 7.8%;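 note: 0% = vehicle wells and 100% = reference activator wells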
Starred values were filed as active, the others as inactive; ? = inconclusive; / = not tested or not shown. Hits are enriched below; roughly 3.2% of the tested compounds scored in any of these assays.

SMILES | dFosB act | Dyrk1A ADPGlo | CDK5 inh | esBAF inh | Rtt109 Vps75 | SMARCA2 act
O=C(CC(F)(F)F)N1C[C@@H]2[C@H](c3ccccc31)[C@@H](CO)N2C(=O)CN1CCOCC1 | / | / | / | -4 | / | /
Cc1ccc2[nH]cc(C(=O)NCc3cccs3)c(=O)c2c1 | -26 | 9 | 2 | 10 | 5 | 4
CNc1cc(-c2cc(OC)ccc2OC)ncn1 | / | / | / | 3 | / | 2
COC(=O)c1cccc(-n2c(C)cc(/C=C3\SC(=O)NC3=O)c2C)c1 | / | / | / | 45* | / | 1
C[C@H]1CN([C@@H](C)CO)C(=O)Cc2cc(NC(=O)NC3CCCCC3)ccc2O[C@@H]1CN(C)Cc1ccc(C(F)(F)F)cc1 | / | / | / | 2 | / | /
CCC(C)C(NC(=O)c1ccccc1NC(=O)c1ccco1)C(=O)NNC(=O)c1ccc(OC)cc1 (centres undefined) | 14 | 3 | 0 | -1 | 4 | -1
O=C(Cn1cccc1C(=O)c1ccccc1)NCc1ccccc1Cl | -5 | -1 | 0 | 56* | -1 | 4
[O-]/[N+](=C\c1ccccc1)c1ccccc1 | 7 | 9 | 2 | 13 | 1 | 1
O=C(NCC[C@@H]1CC[C@@H](NS(=O)(=O)c2cccc(F)c2)[C@@H](CO)O1)C1CCC1 | / | / | / | -2 | / | /
Nc1ccc2nn(-c3ccccc3)nc2c1 | -12 | 14 | 1 | 57* | -2 | -2
O=C(COc1ccc(/C=C2/NC(=O)NC2=O)cc1)Nc1ccc(F)cc1 | 40* | -1 | -3 | -7 | 5 | -2
Cc1nonc1OCCn1c([N+](=O)[O-])cnc1C | 2 | -4 | 1 | / | 53* | 0
CCC(=O)Nc1ccc2c(c1)C(=O)N(C)C[C@H](OC)[C@H](C)CN(C(=O)C1CCC1)[C@H](C)CO2 | / | / | / | 1 | / | /
COc1cc(NC(=O)c2ccccc2)ccc1NC(=O)c1cc2ccccc2o1 | -15 | -1 | 0 | 0 | -2 | 1
NC(=O)c1ccccc1NC(=O)CCc1ccccc1 | 6 | 9 | 0 | 48* | -1 | /
O=C(NNC(=O)c1cc2ccccc2oc1=O)c1ccccc1 | 6 | -1 | 0 | 55* | -6 | 0
Cc1ccc(NC(=O)Cc2nc(CSc3nnc(-c4ccc5c(c4)OCO5)o3)cs2)cc1 | 1 | 1 | -2 | 51* | 0 | -1
CCc1ccc(O)c(-c2cc(C(=O)Nc3cccnc3)[nH]n2)c1 | 11 | 21 | 1 | 56* | 8 | 4
Cn1c(=O)c2c(SCC(=O)Nc3ccccc3F)nc(-c3ccccc3F)nc2n(C)c1=O | 15 | -2 | -1 | -2 | -4 | 0
O=C(C[C@@H]1CC[C@H]2[C@@H](COC[C@@H](O)CN2Cc2ccccc2)O1)NCCCN1CCOCC1 | / | / | / | -4 | / | /
O=C(c1cc(-c2ccc(Cl)c(Cl)c2)on1)N1CCCCC1 | 2 | 6 | -1 | 56* | -3 | 5
O=C(Nc1cccc(Cl)c1)c1csc([C@H]2C[C@H](O)[C@@H](CO)O2)n1 | / | / | / | 65* | / | 4
CO[C@H]1CC[C@@H]2CCN(C)C(=O)[C@H](C)[C@@H](OC)CN(C)C(=O)c3cc(C#N)ccc3OC[C@@H]1O2 | / | / | / | -3 | / | /
Cc1ccc2nc(-c3ccc(NC(=O)CN4C(=O)c5ccccc5C4=O)cc3)sc2c1 | 0 | -3 | -3 | / | -5 | 16*
CN(C)c1ccc(NC(=O)N2CCOCC2)cc1 | 3 | 2 | 4 | 55* | 2 | -1
SMILES | dFosB act | Dyrk1A ADPGlo | CDK5 inh | esBAF inh | Rtt109 Vps75 | SMARCA2 act
C[C@H]1CCCCO[C@H](CN(C)CC2CCCCC2)[C@@H](C)CN([C@@H](C)CO)C(=O)c2cc(NS(=O)(=O)c3cccs3)ccc2O1 | / | / | / | 4 | / | /
C[C@H]1CN([C@@H](C)CO)C(=O)c2cc(C#CC3(O)CCCC3)cnc2O[C@H]1CN(C)C(=O)Cc1cccnc1 | / | / | / | 0 | / | /
CS(=O)(=O)C1=NN2C(=N)/C(=C\c3ccc(OC(=O)c4ccco4)cc3)C(=O)N=C2S1 | -6 | 8 | -1 | 5 | 57* | 0
C[C@H](CO)N1C[C@H](C)[C@H](CN(C)C(=O)c2ccccc2)OCCCC[C@H](C)Oc2ccc(NS(=O)(=O)c3cccs3)cc2C1=O | / | / | / | 7 | / | /
Cn1c(SCc2ccccc2)nnc1-c1c[nH]c2ccccc12 | -2 | 1 | -1 | 81* | -8 | 2
Cc1ccsc1C(=O)NCCc1nnc2ccccn12 | -5 | -3 | 1 | 56* | -15 | 7.8*
COc1cc(/C=N/Nc2ccc(C(=O)O)cc2)cc(OC)c1OC | -8 | 6 | -2 | 56* | 1 | 4
N=c1c2c3c(sc2nc2n1CCCCC2)CCCCC3 | -13 | -3 | 1 | 48* | -1 | 3
O=C(C[C@H]1CC[C@@H](NC(=O)C2CC2)[C@@H](CO)O1)NCc1ccncc1 | / | / | / | -1 | / | /
CCOC(=O)/C(C#N)=C/c1ccc(-c2ccsc2C(=O)OC)o1 | 1 | 8 | 0 | 54* | 0 | 0
O=C(NC1CCC1)[C@@H]1[C@@H](CO)[C@@H]2Cn3c(ccc(-c4ccc(F)cc4)c3=O)[C@H]1N2 | / | / | / | 2 | / | /
COC(=O)c1cnc2ccccc2n1 | -1 | 6 | 1 | 3 | 7 | 7.8*
Cc1ccc(C(C)(C)NC(=O)C2CCC(=O)N(C3CCCCCC3)C2)cc1 (centres undefined) | -8 | -9 | 1 | 74* | 2 | 5
COc1ccc2c(c1)c(=O)c(C(=O)c1ccccc1)cn2Cc1ccccc1 | 1 | 22 | -4 | -5 | -5 | -2
COc1ccc(-c2nc(-c3ccc(Br)o3)no2)cc1 | 4 | -2 | 1 | -12 | -8 | 1
COc1ccc(C2CC(c3ccncc3)=NN2c2ccc(S(N)(=O)=O)cc2)cc1 (centres undefined) | -2 | -3 | -1 | 83* | -4 | 0
CC(=O)c1cccc(NC(=O)Nc2ccc3c(c2)CCC3)c1 | -8 | 13 | 0 | 66* | 0 | 1
CCOC(=O)C1CCN(C2=NC(=O)/C(=C/c3ccc(Cl)cc3)S2)CC1 | -27 | -1 | 0 | -3 | -2 | -3
CN(C)CCNC(=O)c1cccc2[nH]c(-c3ccncc3)nc12 | 38* | 7 | 1 | / | -4 | 5
COc1ccc(NC(=O)n2ncc3c(C)cccc32)cc1OC | -3 | 13 | 2 | 53* | 1 | 6
Cc1ccc(C(=O)Nc2ccc3c(c2)CCC3)cc1S(=O)(=O)N1CCOCC1 | -11 | -23 | -1 | 62* | / | 3
O=C(C1CCCC1)N1[C@@H](CO)[C@@H]2c3ccccc3N(S(=O)(=O)c3ccccc3)C[C@@H]21 | / | / | / | -5 | / | /
C/C=C/c1cnc2c(c1)C(=O)N([C@H](C)CO)C[C@H](C)[C@@H](CN(C)C(=O)Nc1ccc(OC)cc1)O2 | / | / | / | 2 | / | /
CCN(CC)CCNC(=O)c1cc2c(-c3ccc(Cl)cc3)nn(C)c2s1 | -66 | 11 | 6 | -28 | 44 | 11*
CC(=O)c1cnc2cc(-c3cccc(Br)c3)nn2c1C | 4 | 7 | -4 | 50* | / | 2
O=C(OC1CCc2ccccc2C1=O)c1ccccc1O (centres undefined) | -4 | 1 | 0 | 46* | -3 | 7
COCCNC(=O)C[C@H]1C[C@@H]2c3cc(NS(C)(=O)=O)ccc3O[C@@H]2[C@@H](CO)O1 | / | / | / | -3 | / | /

High-throughput results deposited in PubChem by several laboratories.
